Pol eta inh-1: qHTS for Inhibitors of Polymerase Eta | DNA polymerase eta (Homo sapiens), Q9Y253 | recombinant Pol eta, fluorescent DNA replication assay | Potency, µM (highest dose often 114 µM), for the others: top-dose activity change, negative = inhibition, hits mostly inhibitors | actives 1.2% (n = 390,000) | AID 588591, 2011; also: potency is read from the fitted curve at half-maximal effect; % is scaled to controls: 0 for no effect and ±100 for the full control effect
Target sequence (Q9Y253 whole entry, looked up): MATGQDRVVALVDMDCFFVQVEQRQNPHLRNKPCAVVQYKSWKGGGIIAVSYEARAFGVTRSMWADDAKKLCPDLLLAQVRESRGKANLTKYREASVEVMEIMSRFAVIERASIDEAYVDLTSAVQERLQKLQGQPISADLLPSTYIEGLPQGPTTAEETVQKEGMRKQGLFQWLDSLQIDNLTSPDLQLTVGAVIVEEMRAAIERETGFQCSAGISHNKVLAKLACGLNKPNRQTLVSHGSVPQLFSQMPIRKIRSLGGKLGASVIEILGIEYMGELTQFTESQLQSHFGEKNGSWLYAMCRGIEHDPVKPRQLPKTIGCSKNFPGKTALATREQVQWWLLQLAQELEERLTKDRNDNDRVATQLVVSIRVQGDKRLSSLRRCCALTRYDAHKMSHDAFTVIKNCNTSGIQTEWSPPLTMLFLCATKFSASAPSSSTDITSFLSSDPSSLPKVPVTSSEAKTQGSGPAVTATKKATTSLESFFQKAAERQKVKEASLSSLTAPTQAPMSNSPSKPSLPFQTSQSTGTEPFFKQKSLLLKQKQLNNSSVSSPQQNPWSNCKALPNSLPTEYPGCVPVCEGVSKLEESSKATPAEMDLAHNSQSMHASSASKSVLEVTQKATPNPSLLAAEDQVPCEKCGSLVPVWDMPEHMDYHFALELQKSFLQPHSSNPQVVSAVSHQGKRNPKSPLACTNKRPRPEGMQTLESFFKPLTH
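Pol eta (10 nM) was preincubated with compounds for 15 min at room temperature, after which fluorescent replication substrate (50 nM final) was added to start the reaction. Fluorescence was read kinetically at 0 and 10 min.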
FEN1 inhibitor: qHTS Assay for the Inhibitors of Human Flap endonuclease 1 (FEN1); AID 588795, 2011; actives 0.35% (n = 390,000); Potency, µM (series often up to 114 µM), for inactives: top-dose activity change, negative = inhibition, hits mostly inhibitors; Recombinant FEN1 flap cleavage, fluorescence, 15 min; P39748; also: potency is read from the fitted curve at half-maximal effect; % is scaled to controls: 0 for no effect and ±100 for the full control effect; nearly all actives have a fitted effect of over 65% in size
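Quantitative HTS format: each compound was titrated, incubated with 10 nM nuclease for 15 min at room temperature, then challenged with flap substrate at 50 nM final. Signal change over 15 min gave concentration–effect curves.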
Pol kappa inh-1: qHTS for Inhibitors of Polymerase Kappa; DNA polymerase kappa (Homo sapiens), Q9UBT6; purified Pol kappa, fluorescent DNA synthesis assay, 10 min; Potency, µM (titrated, usually from 107 µM), for inactives: at the highest dose activity, negative = inhibition, hits mostly inhibitors; actives 0.53% (n = 400,000); AID 588579, 2011; also: potency is read from the fitted curve at half-maximal effect; % is scaled to controls: 0 for no effect and ±100 for the full control effect
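Inhibition of 10 nM Pol kappa is measured by a fluorescent read-out at 0 and 10 min following addition of 50 nM substrate (final), with a 15-min room-temperature compound preincubation.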
POLB inh: qHTS Assay for Inhibitors of DNA Polymerase Beta. actives 1.3% (n = 340,000). P06746. Potency, µM (series often up to 114 µM), inactives show at the top dose activity change, negative = inhibition, usual class: inhibitors. Pol beta primer extension/strand displacement, fluorescence kinetic. AID 485314, 2010; also: potency is read from the fitted curve at half-maximal effect; % is scaled to controls: 0 for no effect and ±100 for the full control effect
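Values derive from four-parameter Hill fits of normalized kinetic data: reads at 0 and 10 min following addition of 50 nM substrate to 10 nM Pol beta preincubated 15 min with compound.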
WRN helicase inh: qHTS for Inhibitors of WRN Helicase. WRN helicase unwinding, fluorescent forked duplex, kinetic. Potency, µM (highest dose often 114 µM), without a hit: top-dose activity change, negative = inhibition, hits mostly inhibitors. actives 0.46% (n = 360,000). Bifunctional 3'-5' exonuclease/ATP-dependent helicase WRN (Homo sapiens), Q14191. AID 651768, 2012; also: potency is read from the fitted curve at half-maximal effect; % is scaled to controls: 0 for no effect and ±100 for the full control effect; nearly all actives have a fitted effect of over 55% in size
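Primary qHTS, 1536-well format. 20 nM WRN + compound, 15 min RT; start with 100 nM forked fluorophore/quencher duplex, 2 mM ATP (final); kinetic read ex 525/em 598 nm.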
Pol iota inh: qHTS for Inhibitors of Polymerase Iota | DNA polymerase iota (Homo sapiens), Q9UNA4 | Pol iota fluorescent replication assay, 10 min | Potency, µM (titrated, usually from 115 µM), for the others: at the highest dose activity, negative = inhibition, usual class: inhibitors | actives 1% (n = 390,000); also: potency is read from the fitted curve at half-maximal effect
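Pol iota at 10 nM preincubated 15 min with compounds at room temperature; reaction started with fluorescent substrate, 50 nM final. Fluorescence read kinetically at 0 and 10 min; buffer-only wells as negative control.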
GALK inh confirm: Confirmation Assay for Inhibitors of Human Galactokinase (GALK); AID 2015, 2009; Potency, µM (titrated, usually from 115 µM), for inactives: at the top dose activity, negative = inhibition, usual class: inhibitors; actives 70% (n = 150); shares compounds with Pol eta inh-1; purified GALK, Kinase-Glo ATP depletion luminescence
Redox cycling: Confirmatory Assay for Inhibitors of Human Galactokinase (GALK): Phenol-HRP redox assay counterscreen; shares compounds with Pol eta inh-1; Phenol red-HRP H2O2 redox cycling, absorbance 600 nm; Potency, µM (series often up to 115 µM), for inactives: at the highest dose activity change, negative = H2O2 signal, usual class: inhibitors; actives 40% (n = 150); AID 2035, 2009
HEK293 viability: Secondary Assay for Inhibitors of Human Galactokinase (GALK): HEK-293 Cell Viability Assay; HEK-293 viability, ATP luminescence (CellTiter-Glo), 24/48 h; shares compounds with Pol eta inh-1; actives 10% (n = 170); Potency, µM (doses to about 46.1 µM), without a hit: at the top dose activity change, negative = cytotoxicity, most hits filed as inhibitors; also: potency is read from the fitted curve at half-maximal effect; % is scaled to controls: 0 for no effect and ±100 for the full control effect
Pol kappa inh-2: qHTS for Inhibitors of Polymerase Kappa: Confirmatory Assay for Cherry-picked Compounds | shares compounds with Pol eta inh-1 | purified Pol-kappa, fluorescent strand-displacement substrate | Potency, µM, usual class: inhibitors | actives 76% (n = 920); also: potency is read from the fitted curve at half-maximal effect
Pol eta inh-2: qHTS for Inhibitors of Polymerase Eta: Confirmatory Assay for Cherry-picked Compounds. shares compounds with Pol eta inh-1. Pol eta primer extension, TAMRA/BHQ fluorescence, 10 min. Potency, µM, hits mostly inhibitors. actives 64% (n = 2,600); also: potency is read from the fitted curve at half-maximal effect
* hit, by the source's call; [ ] = another dose, or the depositor's remark. Sampled rows, rich in hits. Any-hit rate of the full collection: about 2.4%. Calls follow the shape of the dose curve; as a rule, active = well fitted curve in the direction sought with a large enough effect; inconclusive = small, poorly fitted or top-dose-only effect, or another doubt; inactive = no such curve, though single readings can be large; an effect the other way counts as inactive or inconclusive.

How did COc1cc(C(=O)NC2CCN(C)CC2)ccc1Nc1ncc2c(n1)N(Cc1ccccc1)CCC(=O)N2C do in these assays?
Pol eta inh-1: -12.1%; FEN1 inhibitor: inconclusive; Pol kappa inh-1: -9.9%; WRN helicase inh: -14.8%; Pol iota inh: 39.1%

Results for Cc1cccc(Cn2c(CNS(=O)(=O)c3ccc(C(C)C)cc3)nc3cccnc32)c1 ?
Pol eta inh-1: -16.6%; FEN1 inhibitor: -1.5%; Pol kappa inh-1: -3.9%[60.1 µM]; POLB inh: 9.3%; Pol iota inh: 26.9%

Results for Cc1ccc(C)c(CSc2nnc3[nH]c(=O)cc(C)n23)c1 ?
Pol eta inh-1: 13.0%; FEN1 inhibitor: 0.7%; Pol kappa inh-1: -1.8%[60.1 µM]; POLB inh: -1.8%; Pol iota inh: 17.1%

What do the screens show for `CCOCCCN(Cc1ccco1)S(=O)(=O)c1cc2c(cc1Cl)NC(=O)CO2`?
Pol eta inh-1: 79.4µM*; FEN1 inhibitor: -18.7%; Pol kappa inh-1: 0.8%[60.1 µM]; POLB inh: inconclusive; Pol iota inh: inconclusive; Pol kappa inh-2: inconclusive; Pol eta inh-2: inconclusive

Results for COc1ccc(-c2nc(C)c(CCNC(=O)c3cc(OC)c(OC)c(OC)c3)s2)cc1OC ?
Pol eta inh-1: -20.5%; FEN1 inhibitor: -13.1%; Pol kappa inh-1: -8.4%[60.1 µM]; POLB inh: -15.4%; Pol iota inh: 13.3%

How did COc1ccc(/C=C2\SC(=S)N(NS(=O)(=O)c3ccc(C)cc3)C2=O)c(OC)c1 do in these assays?
Pol eta inh-1: inconclusive; FEN1 inhibitor: -23.1%; Pol kappa inh-1: -8.8%; POLB inh: inconclusive; WRN helicase inh: -35.3%; Pol iota inh: 31.7%; Pol eta inh-2: 21.3*

What do the screens show for `CSC1=NSC2=NC(=O)/C(=C\c3ccc(OC(=O)c4ccco4)cc3)C(=N)N12`?
Pol eta inh-1: inconclusive; FEN1 inhibitor: -3.2%; Pol kappa inh-1: -30.7%; POLB inh: -28.8%; WRN helicase inh: inconclusive; Pol iota inh: inconclusive

What do the screens show for `O=C(CSc1ncc2c(n1)-c1ccccc1N(Cc1ccc(Cl)cc1)S2(=O)=O)c1ccc(Cl)cc1`?
Pol eta inh-1: -0.5%; FEN1 inhibitor: -8.3%; Pol kappa inh-1: 17.5%; POLB inh: -10.8%; Pol iota inh: 10.5%

How did CCC(=O)N1CCc2cc(Br)cc(S(=O)(=O)CCC(=O)N(C)c3cccc(C)c3)c21 do in these assays?
Pol eta inh-1: 35.5µM*; FEN1 inhibitor: -1.9%; Pol kappa inh-1: -29.6%; POLB inh: 44.7µM*; Pol iota inh: 6.6%; Pol eta inh-2: 84.9*

How did O=C(Nc1nc2nc(-c3ccccc3)cc(=O)n2[nH]1)c1ccc(F)cc1 do in these assays?
Pol eta inh-1: -7.3%; FEN1 inhibitor: 13.3%; Pol kappa inh-1: -22.3%; POLB inh: -1.6%; Pol iota inh: -6.4%

Results for Cc1ccc(S(=O)(=O)N2[C@@H](c3ccc(C(C)(C)C)cc3)C(C(=O)O)=CC[C@H]2c2ccc(C(C)C)cc2)cc1 ?
Pol eta inh-1: 39.8µM*; FEN1 inhibitor: inconclusive; Pol kappa inh-1: inconclusive; WRN helicase inh: 56.2µM*; Pol iota inh: inconclusive; Pol kappa inh-2: 75.2*; Pol eta inh-2: 53.6*

What do the screens show for `C/C(CC(=O)Nc1ccc2ccccc2c1)=N\NC(=O)c1cnccn1`?
Pol eta inh-1: -8.1%; FEN1 inhibitor: -1.2%; Pol kappa inh-1: -15.2%; POLB inh: 3.1%; WRN helicase inh: -5.5%; Pol iota inh: 3.6%

Results for Cc1ccc(S(=O)(=O)NC(=O)c2ccc(-c3ccc(C)c4ccccc34)o2)cc1 ?
Pol eta inh-1: 31.6µM*; FEN1 inhibitor: -28.7%; Pol kappa inh-1: inconclusive; POLB inh: inconclusive; WRN helicase inh: inconclusive; Pol iota inh: inconclusive; Pol eta inh-2: inconclusive

What do the screens show for `CCCCCCCCCCCC[n+]1ccc(/C=C/c2c[nH]c3ccccc23)c2ccccc21`?
FEN1 inhibitor: -31.0%; Pol kappa inh-1: 10.1%; Pol iota inh: -17.9%

What do the screens show for `COC(=O)c1c(NC(=O)CCCC(=O)O)sc2c1CCC2`?
Pol eta inh-1: inconclusive; FEN1 inhibitor: 9.8%; Pol kappa inh-1: -30.8%; POLB inh: 0.6%; WRN helicase inh: inconclusive; Pol iota inh: -23.8%[58.9 µM]; Pol eta inh-2: 30.1*

How did O=c1c2ccccc2n2c(-c3ccc(Cl)cc3)nnc2n1CCc1ccccc1 do in these assays?
Pol eta inh-1: -16.6%; FEN1 inhibitor: 1.4%; Pol kappa inh-1: 1.2%; POLB inh: -1.3%; Pol iota inh: 10.4%
